Test [1] addresses Calcium and integrin-binding protein 1 (Homo sapiens) (UniProt Q99828). Nature of the test: Primary qHTS for Identification of Calcium Integrin Binding Protein 1 (CIB1) Competitor (AID 1508620).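 Also: GST tagged CIB1 binding a fluorescein labelled alphaIIb integrin peptide tracer; top concentration of the series differs between compounds; % is scaled to controls: 0 for no effect and ±100 for the full control effect.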 Summed up:
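Fluorescence polarization competition: GST-tagged CIB1 (1 uM final) preincubated with compound 15 min at room temperature, then FITC-labelled alphaIIb peptide (100 nM final) added. After 15 min at room temperature, polarization read at Ex 480/Em 540.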
A general note: In qHTS, concentration-response curves come from the screen itself.

Test [2] in a line: Primary qHTS for small molecule stabilizers of the endoplasmic reticulum resident proteome: Secreted ER Calcium Modulated Protein (SERCaMP) assay (AID 1508630). Also: % is scaled to controls: 0 for no effect and ±100 for the full control effect. Summed up:
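GLuc-SERCaMP-expressing SH-SY5Y cells, pretreated 16 h with compound, are challenged with thapsigargin to empty ER calcium stores; after 4 h, coelenterazine is added directly to the medium and luminescence is imaged.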

Test [3] is described as follows: A High-Content qHTS Against Drug Library for the Identification of Small Molecules that Inhibit DYT1 Early Onset Primary Dystonia-Associated Cell Pathology (AID 1645839; calls by dose curve; also: potency is read from the fitted curve at half-maximal effect; as to % pathology change, negative = correction: series mostly up to about 46 µM). Summed up: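 Flp-In T-REx 293 cells with tetracycline-inducible EGFP-delE hTOR1A (WT EGFP-hTOR1A as reference), 800 cells/well; compound added with tetracycline, 48 h at 37 C. Fixed, permeabilized cells imaged; %pathology (punctate TorsinA) primary, cell count counterscreen.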

Test [4] concerns the target Cytochrome P450 2D6 (Homo sapiens) (UniProt P10635). The test can be described thus: Cytochrome P450 family 2 subfamily D member 6 (CYP2D6) small molecule antagonists: luciferase biochemical (cell-free) qHTS assay (AID 1645840; active = well fitted curve in the direction sought with a large enough effect in the repeat runs; an effect the other way counts as inactive or inconclusive; also: nearly all actives have a fitted effect of over 55% in size; also: potency is read from the fitted curve at half-maximal effect; as to activity change, negative = inhibition: series mostly up to about 57 µM; % is scaled to controls: 0 for no effect and ±100 for the full control effect). Summed up: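 P450-Glo luminescent screen: recombinant CYP2D6 enzyme–proluciferin substrate mix preincubated with compound 10 min at room temperature, then NADPH regeneration added for 1 h at room temperature. Detection reagent added for 20 min; luciferin light read as relative luminescence units.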

Test [5] addresses Cytochrome P450 3A4 (Homo sapiens) (UniProt P08684). The test can be described thus: Cytochrome P450 family 3 subfamily A member 4 (CYP3A4) small molecule antagonists: luciferase qHTS assay (AID 1645841; active = well fitted curve in the direction sought with a large enough effect in the repeat runs; an effect the other way counts as inactive or inconclusive; also: nearly all actives have a fitted effect of over 45% in size). Summed up:
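P450-Glo CYP3A4 enzyme with proluciferin substrate preincubated 10 min with compound at room temperature, then NADPH regeneration 1 h. Luciferin detection reagent added for 20 min; luminescence recorded. Ketoconazole positive control.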

Test [6] deals with Cytochrome P450 2C9 (Homo sapiens) (UniProt P11712). Nature of the test: Cytochrome P450 family 2 subfamily C member 9 (CYP2C9) small molecule antagonists: luciferase biochemical (cell-free) qHTS assay (AID 1645842; active = well fitted curve in the direction sought with a large enough effect in the repeat runs; an effect the other way counts as inactive or inconclusive; also: nearly all actives have a fitted effect of over 55% in size; also: potency is read from the fitted curve at half-maximal effect; as to activity change, negative = inhibition: series mostly up to about 57 µM; % is scaled to controls: 0 for no effect and ±100 for the full control effect). Summed up:
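Luminescence, after 20 min with luciferin detection reagent, reflected CYP2C9 turnover during a 1 h NADPH-driven reaction at 37C. Enzyme-substrate mix contained 0.4% bovine serum albumin and was preincubated with compound 10 min at room temperature.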

The values below come from PubChem BioAssay (NCATS).

Each structure is given as a SMILES string. Results filed as inconclusive are left out. Values without a mark were called inactive. Activity calls are given as the source filed them. Unless noted, calls follow the shape of the dose curve; as a rule, active = well fitted curve in the direction sought with a large enough effect; inconclusive = small, poorly fitted or top-dose-only effect, or another doubt; inactive = no such curve, though single readings can be large; an effect the other way counts as inactive or inconclusive.

Chain of Calcium and integrin-binding protein 1 (Homo sapiens) (Q99828 whole entry, looked up): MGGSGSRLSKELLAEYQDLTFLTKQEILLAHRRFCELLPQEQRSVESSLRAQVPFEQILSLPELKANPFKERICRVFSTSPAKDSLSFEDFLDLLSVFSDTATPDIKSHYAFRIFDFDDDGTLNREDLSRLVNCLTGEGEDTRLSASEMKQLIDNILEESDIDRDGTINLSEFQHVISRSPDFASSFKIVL
Chain of Cytochrome P450 2D6 (Homo sapiens) (P10635 whole entry, looked up): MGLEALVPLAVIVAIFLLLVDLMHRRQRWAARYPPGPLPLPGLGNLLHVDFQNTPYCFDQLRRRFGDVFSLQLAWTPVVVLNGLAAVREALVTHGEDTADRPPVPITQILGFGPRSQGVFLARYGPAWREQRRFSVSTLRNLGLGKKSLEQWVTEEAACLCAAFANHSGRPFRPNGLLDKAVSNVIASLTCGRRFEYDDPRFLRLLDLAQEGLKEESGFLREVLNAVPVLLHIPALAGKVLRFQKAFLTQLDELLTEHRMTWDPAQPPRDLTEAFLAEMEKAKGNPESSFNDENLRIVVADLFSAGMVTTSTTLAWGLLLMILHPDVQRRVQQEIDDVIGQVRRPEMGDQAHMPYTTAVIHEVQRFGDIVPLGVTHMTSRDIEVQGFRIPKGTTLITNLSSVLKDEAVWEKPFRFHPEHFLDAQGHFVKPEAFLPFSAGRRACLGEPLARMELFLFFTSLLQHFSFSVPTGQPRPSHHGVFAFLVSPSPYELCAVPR
Chain of Cytochrome P450 2C9 (Homo sapiens) (P11712 whole entry, looked up): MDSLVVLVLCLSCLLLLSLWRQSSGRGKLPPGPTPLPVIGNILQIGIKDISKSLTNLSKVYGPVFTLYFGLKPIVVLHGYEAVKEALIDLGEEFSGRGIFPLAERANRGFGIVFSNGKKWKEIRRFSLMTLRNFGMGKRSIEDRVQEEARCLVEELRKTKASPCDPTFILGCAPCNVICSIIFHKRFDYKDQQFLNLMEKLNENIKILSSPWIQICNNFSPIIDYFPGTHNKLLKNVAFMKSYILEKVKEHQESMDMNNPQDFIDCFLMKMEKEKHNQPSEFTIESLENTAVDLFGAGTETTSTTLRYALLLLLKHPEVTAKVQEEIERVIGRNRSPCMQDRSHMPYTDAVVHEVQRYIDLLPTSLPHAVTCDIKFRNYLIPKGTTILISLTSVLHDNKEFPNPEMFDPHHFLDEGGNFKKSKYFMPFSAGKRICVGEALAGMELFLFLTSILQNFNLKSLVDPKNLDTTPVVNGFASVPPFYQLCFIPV
Chain of Cytochrome P450 3A4 (Homo sapiens) (P08684 whole entry, looked up): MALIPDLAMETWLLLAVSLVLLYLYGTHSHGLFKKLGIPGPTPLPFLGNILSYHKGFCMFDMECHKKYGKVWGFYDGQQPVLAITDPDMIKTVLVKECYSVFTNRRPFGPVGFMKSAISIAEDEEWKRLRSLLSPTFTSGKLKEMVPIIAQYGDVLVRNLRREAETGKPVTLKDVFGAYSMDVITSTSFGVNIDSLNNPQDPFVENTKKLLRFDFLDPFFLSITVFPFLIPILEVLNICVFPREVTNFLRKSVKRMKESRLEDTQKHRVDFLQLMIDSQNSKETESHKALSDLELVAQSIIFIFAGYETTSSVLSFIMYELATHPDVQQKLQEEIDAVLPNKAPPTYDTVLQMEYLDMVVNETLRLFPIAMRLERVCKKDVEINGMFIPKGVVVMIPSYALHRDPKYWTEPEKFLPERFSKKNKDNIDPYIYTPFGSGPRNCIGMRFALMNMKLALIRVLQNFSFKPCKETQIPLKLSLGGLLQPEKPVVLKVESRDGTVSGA

Consider `O=C(O)CCC(=O)Nc1ccc(S(=O)(=O)Nc2nccs2)cc1`, for which the Potency result in test [1], in test [2] and in test [3] was “inactive” each time.
As for `CC1=C(C(=O)O)N2C(=O)[C@@H](NC(=O)[C@H](N)c3ccccc3)[C@H]2SC1`, the Potency entry in test [1], in test [2] and in test [3] was “inactive” throughout.
As to `Nc1nc(-c2ccccc2)c(Br)c(=O)[nH]1`, the Potency entry in test [1], in test [2], in test [3], in test [4], in test [5] and in test [6] was “inactive” each time.
Regarding `C/C=C/C=N/NC(=O)c1ccncc1`, the Potency entry in test [1], in test [2] and in test [3] was “inactive” throughout.
Regarding `COc1ccc(S(=O)(=O)N2c3ccc(Cl)cc3[C@@](O)(c3ccccc3Cl)[C@H]2C(=O)N2CCC[C@@H]2C(N)=O)cc1OC`, the Potency result in test [1], in test [2], in test [3] and in test [4] was “inactive” in each case. The Potency in test [6] is 15.5 µM (active).
Turning to `CCCCCCCC/C=C\CCCCCCCCN`, the Potency result in test [1], in test [2] and in test [3] was “inactive” in each case. In addition, the Potency in test [4] was 0.55 µM (active); in test [6], 19.5 µM (active).
Consider `COc1ccc(/C=N/NC(=O)c2ccncc2)cc1OC`, for which the Potency result in test [1], in test [2] and in test [3] was “inactive” in each case. In addition, the Potency is 21.9 µM (active) in test [4] and 12.3 µM (active) in test [6].
As to `NS(=O)(=O)c1ccc(Cl)c(S(N)(=O)=O)c1`, the Potency entry in test [1], in test [2], in test [3], in test [4] and in test [6] was “inactive” throughout.
In the case of `OC(C#CCN1CCCC1)(c1ccccc1)c1ccccc1`, the Potency result in test [1], in test [2] and in test [3] was “inactive” each time. Besides, the results for the Potency in test [4] and in test [6] were 12.3 µM (active) and 8.71 µM (active), respectively.
For the compound `FC1(F)C(F)(F)C(F)(F)C2(F)C(F)(F)C(F)(F)C(F)(F)C(F)(F)C2(F)C1(F)F` (stereo not given), the Potency entry in test [1], in test [2], in test [3], in test [4] and in test [6] was “inactive” throughout.
As to `NCCNC(=O)c1ccc(Cl)cn1`, the Potency result in test [1], in test [2], in test [3], in test [4] and in test [6] was “inactive” throughout.
Regarding `NS(=O)(=O)c1cc(C(=O)O)cc(N2CCCC2)c1Oc1ccccc1`, the Potency result in test [1], in test [2], in test [3], in test [4] and in test [6] was “inactive” each time.
As to `CC(=O)OC[C@H]1O[C@@H](n2ncc(=O)[nH]c2=O)[C@H](OC(C)=O)[C@@H]1OC(C)=O`, the Potency result in test [1], in test [2], in test [3] and in test [6] was “inactive” each time. In addition, the Potency in test [4] was 7.76 µM (active).
For the compound `CNCCc1ccccn1`, the Potency entry in test [1], in test [2], in test [3], in test [4] and in test [6] was “inactive” each time.
`CC(C)Cn1cnc2c1c(=O)n(C)c(=O)n2C`: the Potency entry in test [1], in test [2], in test [3], in test [4] and in test [6] was “inactive” in each case.
As for `CN(C)C(=O)Nc1ccc(Cl)c(Cl)c1`, the Potency result in test [1], in test [2], in test [3], in test [4] and in test [6] was “inactive” each time.
Turning to `OCc1ccccn1`, the Potency entry in test [1], in test [2], in test [3], in test [4] and in test [6] was “inactive” each time.
As for `Nc1ccc(S(=O)(=O)NCc2ccccc2)cc1`, the Potency result in test [1], in test [2], in test [3], in test [4] and in test [6] was “inactive” each time.
Regarding `NC(=O)c1ccccc1O`, the Potency result in test [1], in test [2], in test [3], in test [4] and in test [6] was “inactive” throughout.
Turning to `N#C/C(=C1\SCC(c2ccccc2Cl)S1)n1ccnc1` (stereo not given), the Potency entry in test [1], in test [2] and in test [3] was “inactive” each time. Further, the Potency in test [4] was 0.275 µM (active); in test [6] it was 1.55 µM (active).
For the compound `CC(=O)Nc1ccc(S(=O)(=O)Nc2ccc([N+](=O)[O-])cc2)cc1`, the Potency entry in test [1], in test [2], in test [3] and in test [4] was “inactive” each time. Also, the Potency in test [6] is 13.8 µM (active).
For the compound `CCN[C@@H]1C[C@H](N)[C@@H](OC2OC(CN)=CCC2N)[C@H](O)[C@H]1O[C@H]1OC[C@](C)(O)[C@H](NC)[C@H]1O` (stereo not given in full), the activity change, negative = inhibition was 1.28% [at 1.07 µM] in test [1], -24.8% [at 0.478 µM] in test [2], 2.45% [at 0.91 µM] in test [4] and 10% [at 0.91 µM] in test [6]. In test [3], the % pathology change, negative = correction is 3.5% [at 0.369 µM].
Regarding `CC(=O)OCC(=O)[C@H]1CC[C@H]2[C@@H]3CCC4=CC(=O)CC[C@]4(C)[C@H]3CC[C@]12C`, the Potency entry in test [1], in test [2], in test [3] and in test [4] was “inactive” throughout. In test [6], the Potency is 4.9 µM (active).
As for `O=S(=O)(O)c1ccc(O)cc1`, the Potency result in test [1], in test [2], in test [3], in test [4] and in test [6] was “inactive” in each case.
Consider `CC(C)[N+](C)(C)CC(O)COc1cccc2ccccc12` (stereo not given), for which the Potency entry in test [1], in test [2], in test [3] and in test [6] was “inactive” each time. The Potency in test [4] is 6.92 µM (active).
For `CCc1cc(Cl)c(OC)c(C(=O)NC[C@@H]2CCCN2CC)c1O`, the Potency entry in test [1], in test [2], in test [3] and in test [6] was “inactive” throughout. Also, the Potency in test [4] is 0.219 µM (active).
Turning to `CCCCC(CC)COC(=O)/C=C/c1ccc(OC)cc1` (stereo not given), the Potency entry in test [1], in test [2], in test [3] and in test [4] was “inactive” in each case. The Potency in test [6] was 9.77 µM (active).
In the case of `CCN1/C(=C/C=C/c2sc3ccccc3[n+]2CC)Sc2ccccc21`, the Potency entry in test [1] and in test [2] was “inactive” each time. For the same compound, the results for the Potency in test [3], in test [4] and in test [6] were 11.2 µM (active), 2.13 µM (active) and 9.52 µM (active), respectively.
Consider `O=C(Oc1cccc2cccnc12)c1ccccc1`, for which the Potency result in test [1], in test [2], in test [3], in test [4] and in test [6] was “inactive” throughout.
Regarding `O=C(O)CCNC(=O)c1ccccc1`, the Potency result in test [1], in test [2], in test [3], in test [4] and in test [6] was “inactive” each time.
